# Assay outcomes from PubChem.
# TSHR antagonist: blocks TSH signaling through the human TSH receptor; TSHR-expressing cells, TSH-stimulated cAMP HTRF, 2 h; stronger effect = lower value; P16473; 330,000 tested, 0.2% active; activity change, negative = inhibition, % at 11.5 µM;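 active = activity change below a set negative limit, meaning inhibition stronger than a set level, cut at about -70% in these data; inconclusive = activity change between two set negative limits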
#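 Read-out is FRET at 665 nm (cryptate excitation 337 nm) from a cryptate-tagged anti-cAMP antibody, competed by cell cAMP against cAMP-d2. Compounds are tested on freshly harvested TSHR cells challenged with 4nM TSH (EC80) for 2 hours at 37 deg C.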
# RORg inh: inhibitors of mouse ROR gamma transcriptional activity. Drosophila S2 Gal4-RORgamma UAS-luciferase reporter, 20 h. 310,000 tested, 5.4% active. P51450. Potency, µM (titrated, usually from 53.6 µM), for the others: at the top dose activity change, negative = inhibition, usual class: inhibitors; note: potency is the fitted concentration of half-maximal effect; nearly all actives have a fitted effect of over 60% in size
# Target sequence (P51450 whole entry, looked up, the tested form may be a part): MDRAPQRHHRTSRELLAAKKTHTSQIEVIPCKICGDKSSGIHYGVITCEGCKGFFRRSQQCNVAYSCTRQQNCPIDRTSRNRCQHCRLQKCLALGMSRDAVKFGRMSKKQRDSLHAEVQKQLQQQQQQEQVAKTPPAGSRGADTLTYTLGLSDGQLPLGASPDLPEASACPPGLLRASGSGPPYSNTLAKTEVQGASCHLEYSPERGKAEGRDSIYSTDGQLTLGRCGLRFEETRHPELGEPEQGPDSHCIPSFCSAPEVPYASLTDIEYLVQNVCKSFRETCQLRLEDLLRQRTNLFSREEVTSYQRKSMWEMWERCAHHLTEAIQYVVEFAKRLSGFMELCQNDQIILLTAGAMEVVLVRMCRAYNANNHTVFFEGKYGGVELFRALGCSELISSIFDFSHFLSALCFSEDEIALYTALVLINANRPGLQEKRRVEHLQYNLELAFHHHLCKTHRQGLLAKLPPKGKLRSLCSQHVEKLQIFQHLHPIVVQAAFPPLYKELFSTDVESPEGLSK
#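 Compounds are pin-transferred onto Drosophila Schneider cells expressing a copper-inducible Gal4–ROR gamma transactivation domain fusion. After 1 hr, copper sulfate is added to 700 uM final; luciferase is read 20 hr later.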
# FBPA coupling cs: counter-screen for Giardia aldolase inhibitors: coupling enzyme system. coupling enzyme system counterscreen, AmpLite Red fluorescence. activity change, negative = inhibition, % at 58.2 µM, hits read low. 290,000 tested, 0.67% active; in the data active = activity change below about -30%
#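 Activity here indicates interference with the coupling reaction, not aldolase inhibition. Compounds at 57.5 uM final met coupling enzymes for 10 min at RT; substrate and AmpLite Red detection followed, with a 525/598 nm fluorescence read after 20 min.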
# ELG1 repair inh: blocks ELG1-dependent DNA repair in HEK293T cells. HEK293T ELG1-luciferase reporter, luminescence, 16 h; DNA damage induced by 5-fluorouridine. AID 504467. Potency, µM (highest dose often 46.1 µM), inactives show at the top dose activity change, negative = inhibition, usual class: inhibitors. 330,000 tested, 2.3% active; note: potency is the fitted concentration of half-maximal effect; nearly all actives have a fitted effect of over 55% in size
#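 Reporter activity after DNA damage by 5-fluorouridine is monitored. Compound-treated cells incubate 16 hr at 37 °C, then ONE-Glo is added for 30 min before luminescence reading.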
# VP16 counter: inhibits Gal4-VP16 luciferase reporter, ROR gamma counter-screen; Drosophila S2 Gal4-VP16 UAS-luciferase, luminescence, 20 h; Potency, µM (doses to about 53.6 µM), for the others: at the top dose activity, negative = inhibition, usual class: inhibitors; 310,000 tested, 3.5% active;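 note: Gal4-VP16 expression switched on by copper sulfate through the metallothionein promoter; potency is the fitted concentration of half-maximal effect; nearly all actives have a fitted effect of over 50% in size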
# * hit, by the source's call; ? = inconclusive; . = not tested or not shown; [ ] = remark or other dose. Rows were chosen to be rich in hits. Some 8% of all compounds tested hit in one or more screens of this group. Unless noted, calls come from the whole dose curve; as a rule, active = well fitted curve in the direction sought with a large enough effect; inconclusive = small, poorly fitted or top-dose-only effect, or another doubt; inactive = no such curve, though single readings can be large; an effect the other way counts as inactive or inconclusive. % is set by controls: 0 for no effect and ±100 for the full control effect.
SMILES,TSHR antagonist,RORg inh,FBPA coupling cs,ELG1 repair inh,VP16 counter
O=C(Oc1ccc(OC(=O)C2CCC2)cc1)C1CCC1,3.2,11.2µM*,0.3,-16.7%,22.4µM*
COc1ccc(NC(=O)COC(=O)c2cc(OC)c(OC)cc2NC(=O)c2ccco2)cc1OC,-3.5,-28.0%,4.4,23.1µM*,?
COc1ccccc1Nc1nc(NCCO)nc(N)c1[N+](=O)[O-],-4.3,-15.5%,-2.9,-24.2%,-2.3%
CCc1cc2c(=O)c(-c3nc4ccccc4n3C)c(C)oc2cc1OC(C)=O,12.0,-17.5%,2.5,-23.2%,0.5%
Cc1ccc(-c2nn3c(C)nnc3s2)cc1NC(=O)c1ccc(-c2cccc(Cl)c2)o1,-3.0,4.7%,2.1,18.4µM*,3.9%
C=CCN1C=C2C(=O)C(C)(OC(=O)CCC(=O)OC)C(=O)C=C2C=C1C1CC1 (stereo not given),3.5,9.8%,-40.8*,-1.9%,-4.2%
Cc1cc(OCC(O)CN2CCN(c3ccccn3)CC2)cc(C)c1Cl (stereo not given),-3.5,-3.5%,-2.0,-9.6%,-12.0%
Cc1cccc(NC(=O)CCC(=O)c2cccs2)n1,8.4,.,.,?,.
CCOc1ccc(C(=O)CSCCC(=O)O)cc1,5.1,0.282µM*,1.1,?,0.316µM*
COc1cccc([C@H]2Oc3ccc(OC)cc3/C(=N\O[C@@H](C)c3cn([C@H](CO)Cc4ccccc4)nn3)[C@@H]2O)c1,.,-1.9%[10 µM],0.7,.,1.1%[10 µM]
COc1ccc(NCCNc2ccc(OC)cc2)cc1,3.8,11.9%,-35.4*,-7.1%,-3.8%
COc1ccccc1N(CC(=O)Nc1ccc2c(c1)OCO2)S(=O)(=O)c1ccccc1,6.6,13.6%,-9.1,?,-13.3%
NS(=O)(=O)c1ccc(NC(=S)N2CCC(Cc3ccccc3)CC2)cc1,-4.9,?,2.6,?,-21.9%
CCc1ccccc1NC(=O)NC1CCCCC1,8.9,-11.2%,6.4,?,2.9%
Cc1cc(NCCCCO)n2c(nc3ccccc32)c1C#N,-3.7,-9.3%,-0.1,2.3%,-6.1%
Nc1ncc(-c2ccccc2)n1CC1CCCO1 (stereo not given),52.2,12.6µM*,-7.8,9.8%,?
c1ccc(C2=Nn3c(nnc3-c3cccs3)SC2)cc1,-11.4,-15.3%,0.1,12.6%,0.7%
CCOc1ccc(NC(=O)CSc2ncc(-c3ccc(F)cc3)n2Cc2ccco2)cc1,21.8,?,1.5,16.4µM*,?
CN(C)c1ccc(Nc2nc(N)c3ccccc3n2)cc1,-14.3,?,-1.3,?,3.55µM*
COc1ccc(C2=NS(=O)(=O)N(C)C(C(=O)N3CCc4ccccc4C3)=C2)cc1OC,-21.8,?,1.4,18.3µM*,?
O=C(CCC1CCN(Cc2ccc(Cl)cc2)CC1)NC1CC1,-9.2,-9.6%,1.1,-12.5%,16.2%
CCOC(=O)c1cnc(Nc2nc3ccccc3o2)nc1CSC(=S)N(CC)CC,-4.1,0.562µM*,-2.5,?,0.562µM*
COC(=O)c1ccccc1NC(=S)NC(C)=O,-6.0,?,1.3,?,21.8%
Cc1noc(C)c1S(=O)(=O)N1CCCC(C(=O)N2CCN(C3CCCCC3)CC2)C1 (stereo not given),2.4,24.0%,1.8,-1.4%,-19.7%
COc1cccc(N2CCN(C(=O)c3ccc(CS(=O)Cc4ccc(C)cc4)o3)CC2)c1 (stereo not given),-4.0,3.3%,5.6,14.6µM*,-2.9%
SMILES,TSHR antagonist,RORg inh,FBPA coupling cs,ELG1 repair inh,VP16 counter
C[C@@]12CCC3c4ccc(OC5C=CC(c6ccccc6)OC5CO)cc4CCC3C1CCC2=O (stereo not given in full),.,-2.0%[10 µM],-1.0,.,-7.9%[10 µM]
Oc1ccccc1-c1nc(NCC2CCCO2)c2ccccc2n1 (stereo not given),-8.9,-38.5%[0.365 µM],-1.4,23.1µM*,.
Cn1nc(C(=O)Nc2ccc(S(=O)(=O)N3CCCCC3)cc2)ccc1=O,-11.2,-7.4%,5.2,16.4µM*,-3.0%
Cc1ncoc1C(=O)N1CCCC(C(=O)c2cccc3ccccc23)C1 (stereo not given),10.0,30.1%,-0.3,3.1%,16.1%
Cc1ccc(-c2csc3ncnc(NCCN4CCOCC4)c23)cc1,-12.0,16.1%,7.9,?,?
COc1ccccc1CN(C)C(=O)CSCC(=O)Nc1ccccc1F,14.1,.,.,-10.4%,.
C/C(=N\NC(=O)C(N)=O)c1ccc(OC(F)F)cc1,-5.7,12.7%,-0.3,13.9%,18.7%
CC(C)(C)c1nc(NCCO)c2nnn(Cc3ccccc3)c2n1,-2.3,-11.5%,-2.5,-5.3%,-6.0%
COC(=O)CCC(=O)OC1(C)C(=O)C=C2C=C3CCCN3C=C2C1=O (stereo not given),1.2,-1.2%,-19.8,-1.5%,1.3%
O=C1CCCC2=C1C(c1cccs1)Nc1ccc3ncccc3c12 (stereo not given),16.3,12.6%,-3.7,18.9%,16.9%
CN1CCN(CC(=O)Nc2nc(-c3ccccc3)cs2)CC1,26.3,27.1%,1.5,?,3.9%
CO[C@]1(NC(=O)C2SC(=C(C(N)=O)C(=O)O)S2)C(=O)N2C(C(=O)O)=C(CSc3nnnn3C)CS[C@H]21 (stereo not given in full),.,11.0%[2.98 µM],5.5,.,-0.4%[17 µM]
CCn1c(=S)[nH]c2scc(-c3cccs3)c2c1=O,-7.6,0.708µM*,2.6,?,3.16µM*
CCn1cc(C(=O)NCc2ccccc2)c(=O)c2cc(F)c(N3CCN(C(=O)c4ccco4)CC3)cc21,-18.5,22.2%,-1.6,16.4µM*,-17.7%
COc1cccc(NC(=O)NC2(C(=O)N3CCN(C)CC3)CCCCC2)c1,5.4,-6.0%,5.9,14.2%,-0.2%
CCCCCCCCCCOC(=O)Cn1c(COc2cccc(C)c2)[n+](C)c2ccccc21,-9.7,-85.3%,-2.3,-2.8%,11.2µM*
COc1ccc2nc(N=Nc3ccc(O)c4ccccc34)sc2c1,15.4,1.58µM*,-4.2,?,5.01µM*
CC[C@H](/C=C/[C@@H](C)[C@H]1CC[C@H]2C3CC=C4C[C@@H](O)CC[C@]4(C)C3CC[C@]12C)C(C)C (stereo not given in full),.,9.4%,0.3,.,-2.3%
CC(=O)Nc1ccc(Nc2nc(-c3ccccc3)nc3ccccc23)cc1,-13.0,-28.3%,0.9,?,12.6µM*
Cc1c2ccccc2c(CSC(=N)N)c2ccccc12,.,11.2µM*,-5.2,.,?
CCOC(=O)C1CCCN(C(=O)c2cc3ccc(OC)cc3[nH]2)C1 (stereo not given),-8.6,0.2%,0.6,0.5%,-8.0%
O=C1/C(=C/c2ccccc2)Oc2ccccc21,.,5.3%[10 µM],2.2,.,-3.0%[10 µM]
CCOc1cc(/C=C(\C#N)C(=O)Nc2ccccc2C(=O)O)ccc1OC(=O)c1ccc(C)cc1,9.4,-4.8%,4.4,5.6%,2.7%
C=CCC1C=CC(Oc2ccc(OC)cc2)C(COC(=O)c2ccc(Br)cc2)O1 (stereo not given),.,13.8%[10 µM],0.7,.,-11.6%[10 µM]
Clc1ccc(-c2nnc(Sc3nc4ccccc4o3)c3ccccc23)cc1,-17.7,6.31µM*,0.8,?,?
COc1ccc(NC(=O)CN(c2ccc(OC)c(Cl)c2)S(=O)(=O)c2ccccc2)c(OC)c1,27.5,?,-1.9,-20.0%,-10.7%
CNC(=S)NCc1ccc2[nH]c3c(c2c1)CCCC3,14.2,17.8µM*,-8.2,6.4%,-14.0%
O=C(Nc1cnc2ccccc2c1)c1ccncc1,13.2,-20.3%,0.9,?,-41.0%
CC(C1CC2CCC1C2)N1CC(O)=C(c2nc3ccccc3[nH]2)C1=N (stereo not given),-7.4,8.91µM*,-1.7,?,?
